{"source": "the supplement of paper PMC3334620", "note": "The full ranking holds about 33,000 sequences; the median of “E-score (-0.5 to 0.5)” is about -0.016, and the highest 2% start at about 0.32. Only a selection was taken, and the highest values are over-represented in it overall.", "data": [{"target": "T1, Stp1 (UniProt B3LFK1)", "T1 sequence": "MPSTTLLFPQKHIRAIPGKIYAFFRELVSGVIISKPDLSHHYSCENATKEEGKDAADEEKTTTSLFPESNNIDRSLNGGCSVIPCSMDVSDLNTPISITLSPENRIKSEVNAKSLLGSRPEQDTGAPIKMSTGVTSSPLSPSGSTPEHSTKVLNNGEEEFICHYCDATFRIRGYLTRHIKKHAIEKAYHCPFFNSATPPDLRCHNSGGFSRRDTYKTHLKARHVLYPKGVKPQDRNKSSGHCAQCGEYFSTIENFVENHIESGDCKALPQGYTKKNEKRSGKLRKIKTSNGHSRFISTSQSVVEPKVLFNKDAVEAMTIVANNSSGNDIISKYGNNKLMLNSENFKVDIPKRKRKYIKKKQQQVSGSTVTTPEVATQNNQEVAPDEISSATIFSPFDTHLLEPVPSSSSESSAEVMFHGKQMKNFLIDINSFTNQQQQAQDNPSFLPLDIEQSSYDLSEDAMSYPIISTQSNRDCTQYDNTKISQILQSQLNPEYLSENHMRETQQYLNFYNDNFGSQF", "experiment": "PBM E-score (8-mer binding enrichment) (E-score (-0.5 to 0.5)); higher = stronger / more preferred TF binding", "details": "protein concentration: 200 nM; construct: GST-full length", "outline": "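Each ungapped eight-base word and its reverse complement, pooled, received an E-score from the Universal PBM Analysis Suite. Underlying scans, normalised with masliner, recorded fluorescent anti-GST bound to GST-tagged yeast transcription factors. These were applied at about 100-200 nM to universal all-10-mer Agilent arrays double-stranded by primer extension.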", "values": [{"sequence": "GTCGACAA", "PBM E-score": -0.192}, {"sequence": "GAATCGGC", "PBM E-score": 0.268}, {"sequence": "AGAGTACA", "PBM E-score": 0.04}, {"sequence": "ACCGGCGG", "PBM E-score": 0.0942}, {"sequence": "AGGGCGCG", "PBM E-score": 0.369}, {"sequence": "ACGGCTGG", "PBM E-score": 0.139}, {"sequence": "AAGGAGCT", "PBM E-score": -0.235}, {"sequence": "GCCGTAGA", "PBM E-score": 0.427}, {"sequence": "GGGCGGCA", "PBM E-score": 0.356}, {"sequence": "ATGAGCTG", "PBM E-score": -0.175}, {"sequence": "ACACCGTA", "PBM E-score": -0.0212}, {"sequence": "CAGCACGC", "PBM E-score": 0.145}, {"sequence": "GCCATTGA", "PBM E-score": 0.226}, {"sequence": "CGCGCCTA", "PBM E-score": 0.313}, {"sequence": "AGGCGGAA", "PBM E-score": 0.0802}, {"sequence": "AACCGTAC", "PBM E-score": -0.0138}, {"sequence": "ACCGCACC", "PBM E-score": 0.0883}, {"sequence": "GCTTGGAA", "PBM E-score": -0.00205}, {"sequence": "GAGATAGC", "PBM E-score": -0.111}, {"sequence": "AGAAGTTC", "PBM E-score": 0.0255}, {"sequence": "ACCTTGTA", "PBM E-score": 0.0137}, {"sequence": "ATTCTCAA", "PBM E-score": 0.152}, {"sequence": "ACAGTCTA", "PBM E-score": -0.00216}, {"sequence": "ATGCCGAC", "PBM E-score": 0.0658}, {"sequence": "AGCCGTCC", "PBM E-score": 0.308}, {"sequence": "AACAACCA", "PBM E-score": 0.0647}, {"sequence": "AGAGGCAC", "PBM E-score": 0.366}, {"sequence": "AGGCACAT", "PBM E-score": 0.276}, {"sequence": "ATGCCACG", "PBM E-score": 0.275}, {"sequence": "AGGCGACG", "PBM E-score": 0.209}, {"sequence": "CACGGCGA", "PBM E-score": 0.474}, {"sequence": "ACGCGCCT", "PBM E-score": 0.34}, {"sequence": "CTAACGGC", "PBM E-score": 0.313}, {"sequence": "TAGATCAA", "PBM E-score": -0.00316}, {"sequence": "GCCGTCCA", "PBM E-score": 0.364}, {"sequence": "ATTACGGG", "PBM E-score": -0.199}, {"sequence": "CACTTAGC", "PBM E-score": 0.0853}, {"sequence": "TAGCGCTA", "PBM E-score": -0.0704}, {"sequence": "CGATAAGA", "PBM E-score": 0.0597}, {"sequence": "CGGCTTCC", "PBM E-score": 0.211}, {"sequence": "CTGAGCGC", "PBM E-score": 0.0168}, {"sequence": "CTACGGCA", "PBM E-score": 0.473}, {"sequence": "ACTGTTCC", "PBM E-score": -0.131}, {"sequence": "CTGCCGCA", "PBM E-score": 0.347}, {"sequence": "ACTGCGGA", "PBM E-score": 0.0949}, {"sequence": "AATGCCAC", "PBM E-score": 0.293}, {"sequence": "GCATAGAA", "PBM E-score": 0.133}, {"sequence": "CCCCTAAA", "PBM E-score": -0.228}, {"sequence": "CTTGATGA", "PBM E-score": 0.1}, {"sequence": "CCACACGC", "PBM E-score": 0.158}, {"sequence": "ACCGCAGC", "PBM E-score": -0.119}, {"sequence": "AAAACGGC", "PBM E-score": 0.403}, {"sequence": "CGGCTTAG", "PBM E-score": 0.0549}, {"sequence": "ATATGCCA", "PBM E-score": 0.153}, {"sequence": "TAGGGGAA", "PBM E-score": -0.171}, {"sequence": "CGGCCCAC", "PBM E-score": -0.051}, {"sequence": "GTTCCATA", "PBM E-score": -0.164}, {"sequence": "GGACGGCA", "PBM E-score": 0.441}, {"sequence": "CGCCTTGC", "PBM E-score": 0.35}, {"sequence": "ATGCGGTA", "PBM E-score": 0.0546}, {"sequence": "CTGCGCTC", "PBM E-score": -0.214}, {"sequence": "AGACGCCG", "PBM E-score": 0.405}, {"sequence": "ACCGGCTA", "PBM E-score": -0.0689}, {"sequence": "CTCACCCC", "PBM E-score": 0.0927}, {"sequence": "GTCGACTA", "PBM E-score": 0.157}, {"sequence": "GGATGCCC", "PBM E-score": -0.245}, {"sequence": "GTGCCTCA", "PBM E-score": 0.365}, {"sequence": "TCCCGCGA", "PBM E-score": -0.312}, {"sequence": "AGCTACTG", "PBM E-score": -0.229}, {"sequence": "AGCACTTG", "PBM E-score": -0.266}, {"sequence": "GTTCAAAA", "PBM E-score": 0.185}, {"sequence": "AATATAAT", "PBM E-score": 0.0522}, {"sequence": "ATGCTTGC", "PBM E-score": -0.24}, {"sequence": "GGAAAGGA", "PBM E-score": -0.0901}, {"sequence": "ATGACGCC", "PBM E-score": 0.2}, {"sequence": "AAAAGGCC", "PBM E-score": 0.174}, {"sequence": "CCATTAGG", "PBM E-score": -0.209}, {"sequence": "AGGCGACA", "PBM E-score": 0.197}, {"sequence": "CAGTCTGA", "PBM E-score": -0.0528}, {"sequence": "TTCGGCAA", "PBM E-score": 0.088}, {"sequence": "AATAGTAA", "PBM E-score": 0.0925}, {"sequence": "AAGCTCAA", "PBM E-score": -0.135}, {"sequence": "AGTACTTG", "PBM E-score": 0.142}, {"sequence": "TACGGCGA", "PBM E-score": 0.473}, {"sequence": "CTTGCCTC", "PBM E-score": 0.0687}, {"sequence": "ACTAACAT", "PBM E-score": 0.0936}, {"sequence": "CAGCACGA", "PBM E-score": -0.0106}, {"sequence": "AACGGCGG", "PBM E-score": 0.378}, {"sequence": "CAACCAGG", "PBM E-score": -0.196}, {"sequence": "ACCGCGTA", "PBM E-score": 0.051}, {"sequence": "CAAAGCCA", "PBM E-score": 0.0366}, {"sequence": "ATCGCCTG", "PBM E-score": -0.135}, {"sequence": "ATGACCAA", "PBM E-score": -0.0118}, {"sequence": "AGCCTTTC", "PBM E-score": -0.0105}, {"sequence": "CCACTGGA", "PBM E-score": -0.241}, {"sequence": "CCGGTAGG", "PBM E-score": 0.0318}, {"sequence": "AAAGCCGC", "PBM E-score": 0.369}, {"sequence": "CACTAAAA", "PBM E-score": 0.123}, {"sequence": "AATATGCG", "PBM E-score": 0.114}, {"sequence": "CGTGCCAC", "PBM E-score": 0.232}, {"sequence": "ATTTTGAA", "PBM E-score": 0.277}, {"sequence": "ACCGGCGT", "PBM E-score": 0.0951}, {"sequence": "CTGCACGC", "PBM E-score": -0.0205}, {"sequence": "CCATGGCA", "PBM E-score": 0.0885}, {"sequence": "GTACGGCA", "PBM E-score": 0.48}, {"sequence": "CAGTGCCG", "PBM E-score": 0.453}, {"sequence": "AGGGCGCC", "PBM E-score": 0.343}, {"sequence": "ACCGCGGC", "PBM E-score": 0.384}, {"sequence": "ATGTGGCG", "PBM E-score": 0.322}]}]}
